Bioassay records: PubChem BioAssay, The Scripps Research Institute Molecular Screening Center
M1 antag: antagonists of human M1 muscarinic receptor; P11229; CHO-K1 hM1, Fluo-8 calcium fluorescence, ACh EC80 antagonist; inhibition, % at 3 µM; 360,000 tested, 1.3% active;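 active = percent inhibition above its own plate's cutoff, namely the mean of that plate's compound wells plus 3 SD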;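 also: peak over basal fluorescence ratio during 140 s after agonist addition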
Target sequence (P11229 whole entry, looked up): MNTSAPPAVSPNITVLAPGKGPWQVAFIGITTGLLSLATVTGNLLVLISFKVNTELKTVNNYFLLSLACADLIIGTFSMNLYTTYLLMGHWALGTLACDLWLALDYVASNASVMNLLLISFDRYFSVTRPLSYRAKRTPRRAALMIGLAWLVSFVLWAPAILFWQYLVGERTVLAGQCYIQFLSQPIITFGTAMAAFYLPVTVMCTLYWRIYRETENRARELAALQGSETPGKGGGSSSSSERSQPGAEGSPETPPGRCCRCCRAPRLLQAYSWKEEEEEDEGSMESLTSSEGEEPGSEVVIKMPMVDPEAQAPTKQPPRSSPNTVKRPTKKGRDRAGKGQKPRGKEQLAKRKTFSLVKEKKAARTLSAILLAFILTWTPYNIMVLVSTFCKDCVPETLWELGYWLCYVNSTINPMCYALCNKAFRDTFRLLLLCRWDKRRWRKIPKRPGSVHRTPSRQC
CHO-K1 Ca antag: nonselective inhibitor or artifact in parental CHO-K1 cells; ATP-induced calcium, Fluo-8 fluorescence; inhibition, % at 3 µM; 360,000 tested, 0.6% active; AID 602250;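 active = inhibition above a per-plate cutoff, the plate's mean sample inhibition plus 3 SD, cut at about 24% in these data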
CHRM1 agonist: activates human CHRM1 receptor; activation, % at 3 µM; AID 588814; P11229; CHO-K1 hM1, Fluo-8 calcium fluorescence, agonist mode; 0% DMSO, 100% acetylcholine EC100; 360,000 tested, 0.33% active;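 active = activation above the run's mean compound activation plus 3 SD, cut at about 16% in these data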;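 also: peak over basal fluorescence ratio within a 140 s kinetic read after compound addition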
CHO-K1 Ca ag: M1 agonist counterscreen hit in parental CHO-K1 cells; Fluo-8 calcium fluorescence; scaled to maximal ATP response, vehicle zero; activation, % at 3 µM; 360,000 tested, 0.48% active; AID 602248; in the data active = activation above about 15%;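 also: untransfected CHO-K1 host cells lacking M1 receptor as counterscreen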
M1 PAM parental: M1 PAM counterscreen hit in parental CHO-K1 cells. ATP EC20, Fluo-8 calcium fluorescence; 0% at ATP EC20, 100% at ATP max. activation, % at 3 µM. 360,000 tested, 0.02% active. AID 602247;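 active = activation above the run cutoff, the mean activation of all test compounds plus 3 SD, cut at about 40% in these data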;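 also: peak over basal fluorescence ratio in a 140 s read after ATP addition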
CHRM1 PAM: positive allosteric modulators of human M1 muscarinic receptor. P11229. 360,000 tested, 0.088% active. activation, % at 3 µM. CHO-K1 hM1, Fluo-8 calcium fluorescence, ACh EC20; 0% = ACh EC20, 100% = maximal ACh; in the data active = activation above about 19%, passing the limit was not always enough
A number is an active result; - = inactive. Hits are enriched below; roughly 2.3% of the tested compounds scored in any of these assays.

SMILES | M1 antag | CHO-K1 Ca antag | CHRM1 agonist | CHO-K1 Ca ag | M1 PAM parental | CHRM1 PAM
COc1cccc(NC(=O)COC(=O)c2c3c(nc4ccccc24)CCC(C)C3)c1 (stereo not given) | 48 | - | - | - | - | -
CSc1ccc(/C=C(/NC(=O)c2ccco2)C(=O)N2CCOCC2)cc1 | - | - | - | - | - | -
COc1ccc(N2CCN(C(=O)c3cc(-c4cc(OC)ccc4OC)nc4ccccc34)CC2)cc1 | - | - | - | - | - | -
CC(/C=N/NC(=O)Cn1cnc2ccccc21)=C\c1ccccc1 | - | 27.3 | - | - | - | -
Cc1nc2nc(SCC(=O)N3CCOCC3)nn2c(C)c1Cc1c(F)cccc1Cl | - | - | - | - | - | -
O=C(Nc1nnc(SCC(=O)N2CCCCC2)s1)c1c(F)cccc1F | - | - | - | - | - | 28.3
O=C(CN1CCCC1)NN=C(c1ccccc1)c1ccccc1 | 64 | - | - | - | - | -
COc1ccc(C(CNC(=O)c2ccc(NS(=O)(=O)c3ccc(F)c(C)c3)cc2)N2CCCC2)cc1 (stereo not given) | 73.1 | - | - | - | - | -
O=C(NCC1CCN(Cc2ccccc2F)CC1)C1CCCN(c2ncnc3c2nc2n3CCCCC2)C1 (stereo not given) | 90.6 | - | - | - | - | -
O=C(Nc1ccccc1)Nc1cccc(C(F)(F)F)c1 | - | 30.0 | - | - | - | -
O=C(NC(c1ccc(-c2ccccc2)cc1)c1cnccn1)C1CCN(Cc2cccc(C(F)(F)F)c2)CC1 (stereo not given) | - | - | - | - | - | -
CC1(C(=O)NS(=O)(=O)c2ccc(Cl)cc2)CCN1C(=O)Cc1ccc(Cl)cc1Cl (stereo not given) | - | - | - | - | - | -
COC(=O)c1sc(NC(=O)CSc2nnnn2-c2ccc(C)cc2C)nc1C | - | 26 | - | - | - | -
CCN1C(=O)/C(=C/c2ccc(N3CCCC3)cc2)NC1=S | 56 | 49 | 57 | 57 | - | -
CCOc1ccc(-n2c(-c3ccccc3)c[n+]3c2CCC3)cc1 | 38 | - | - | - | - | -
FC(F)(F)c1cnc(N2CCCN(C(=S)Nc3ccccc3)CC2)c(Cl)c1 | - | - | - | 16.6 | - | -
COc1cccc(CN2CCN(Cc3cc(OC)c(OC)c(OC)c3)CC2)c1OC | - | - | - | - | - | -
COc1ccc(C(=O)N2CCN(S(=O)(=O)c3ccc(Cl)cc3)CC2)cc1OC | - | - | - | - | - | -
O=C1C(=O)N(CCN2CCOCC2)C(c2ccc(F)cc2)/C1=C(/O)c1ccc(S(=O)(=O)N2CCOCC2)cc1 (stereo not given) | 31 | - | - | - | - | -
C=C1C(=O)OC2C=C(CO)C3OC3C3OC3(C)CC(OC(=O)/C(=C/C)COC(C)=O)C12 (stereo not given) | - | - | - | - | - | -
Cc1ccc(CC(NC(=O)c2ccccc2)C(=O)NC(Cc2ccccc2)C(=O)O)cc1 (stereo not given) | - | - | - | - | - | -
Clc1ccc(CSc2nnc(NC3=NCCCCC3)s2)cc1 | 33.4 | - | - | - | - | -
Cc1ccc(C(=O)CCC(=O)N2CCC(C(N)=O)CC2)s1 | - | - | - | - | - | -
O=Cc1ccc(C(=O)OCC(=O)NC(=O)Nc2ccccc2F)cc1 | - | - | - | - | - | -
COc1ccc(N2CCN(C(=O)C(=O)c3c[nH]c4ccccc34)CC2)cc1 | - | - | - | - | - | -
CCC1CCCCN1C(=O)CCS(=O)(=O)c1ccc2c(c1)CCN2C(C)=O (stereo not given) | - | - | - | - | - | -
COc1ccc(C(=O)NC(C(=O)NCc2ccccn2)C(C)C)cc1 (stereo not given) | - | - | - | - | - | -
